BJeLR lethal = BJeLR cell viability loss. BJeLR (HRASV12) viability, CellTiter-Glo ATP luminescence, 48 h. inhibition, % (concentration not given with the values). hit rate 0.17% among 300,000. AID 1554; in the data active means inhibition above about 50%
Yp Topo-I inh = blocks Yersinia pestis topoisomerase I activity. hit rate 0.064% among 360,000. activity, % at 10 µM. Y. pestis Topo-I cleavage product accumulation, plate reader; in the data active means activity above about 50%, passing the limit was not always enough
CCHFV vOTU inh = CCHFV vOTU protease inhibition; AID 651958; Pep-AMC fluorescence; hit rate 0.55% among 370,000; inhibition, % at 11.5 µM; in the data active means inhibition above about 30%
PfHsp40 rescue = restores yeast growth despite PfHsp40 toxicity | S. cerevisiae expressing PfHsp40, growth rescue, ATP luminescence | growth rescue, % at 12.5 µM | hit rate 0.68% among 340,000 | AID 504582; in the data active means growth rescue above about 28%, passing the limit was not always enough;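 further: yeast W303a lacking pdr1 and pdr3 grown in galactose medium; growth measured after three days at 30 °C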
PrPC surface inh = inhibitors of human cell surface prion protein PrPC; P04156; TR-FRET read-out; inhibition, % at 13.8 µM; hit rate 0.43% among 370,000; AID 720596; in the data active means inhibition above about 24%
PrP 5UTR inh = inhibition of PrP 5' UTR reporter expression | inhibition, % (no concentration beside the values) | cell-based PrP 5' UTR mRNA reporter, plate reader | hit rate 0.35% among 340,000 | AID 488862; in the data active means inhibition above about 52%
PrPC TRFRET cf = cell surface PrPC inhibition, TR-FRET confirmation; cell surface PrPC level; inhibition, % at 13.8 µM; shares compounds with PrPC surface inh; hit rate 65% among 1,500; in the data active means inhibition above about 25%
LD9 tox = LD9 cell cytotoxicity, PrPc inhibitor counter-screen | AID 743201 | shares compounds with PrPC surface inh | inhibition, % at 13.8 µM | hit rate 29% among 1,500 | LD9 cells cytotoxicity, luminescence viability; in the data active means inhibition above about 9.5%
Each line names hits and unclear results; the compound was inactive in the other large screens (follow-up assays come after a bar, where shown). An excerpt weighted towards active compounds, which were near 2% of everything screened.

FC(F)(F)c1ccc(Cl)c(Nc2nnc(-c3ccncc3)s2)c1	none (no result: BJeLR lethal, PfHsp40 rescue, PrP 5UTR inh)
CCc1ccccc1NC(=O)C1CCCN(S(=O)(=O)c2ccc3c(c2)CC(C)N3C(C)=O)C1 (stereo not given)	PrPC surface inh 31 | PrPC TRFRET cf inactive | LD9 tox inactive
O=S1(=O)N[C@@H](Cc2ccccc2)COc2cccc(NCCCN3CCOCC3)c21	none (no result: BJeLR lethal, Yp Topo-I inh, PfHsp40 rescue, PrP 5UTR inh)
CC(C)CSc1nnc2c3ccccc3n(C)c2n1	PrPC surface inh 58 | PrPC TRFRET cf 66 | LD9 tox inactive
COc1ccc2nc3cc(Cl)ccc3c(Nc3cc(CN4CCCC4)c(O)c(CN4CCCC4)c3)c2n1	PrPC surface inh 45 (no result: PfHsp40 rescue, PrP 5UTR inh) | PrPC TRFRET cf 42 | LD9 tox 37
CC(C(=O)O/N=C(\N)c1ccccn1)c1ccc([N+](=O)[O-])cc1 (stereo not given)	none
NC(=O)c1cccc(-c2cc(Nc3ccc(OC(F)(F)F)cc3)ncn2)c1	PrPC surface inh 51 | PrPC TRFRET cf inactive | LD9 tox inactive
CCCCCCN1C[C@H](n2cc(COC(=O)c3ccccc3)nn2)[C@@H](O)C[C@@H]1c1ccc(OC)cc1	none (no result: BJeLR lethal, PfHsp40 rescue, PrP 5UTR inh)
O=C(NC1CC1)C1CCCN(C(=O)Nc2ccc(F)cc2)C1 (stereo not given)	PrPC surface inh 31 | PrPC TRFRET cf inactive | LD9 tox inactive
CCn1c(=O)c(C(=O)NCCc2ccc(OC)c(OC)c2)c(O)c2ccccc21	none (no result: PrP 5UTR inh)
Cc1ccc(-n2c(SC/C=C/c3ccccc3)nnc2-c2ccco2)cc1	none (no result: BJeLR lethal, Yp Topo-I inh, PfHsp40 rescue, PrP 5UTR inh)
CC(C)C(=O)NC(c1cccc([N+](=O)[O-])c1)c1ccc2cccnc2c1O (stereo not given)	PfHsp40 rescue 228, PrPC surface inh 29 | PrPC TRFRET cf inactive | LD9 tox 28
Cc1ccc(S(=O)(=O)N2[C@@H](c3cccc(Cl)c3)C(C(=O)O)=CC[C@H]2c2cccc(Cl)c2)cc1	none (no result: BJeLR lethal)
COc1cc([N+](=O)[O-])c2nc(C=NNC(N)=S)ccc2c1	none (no result: BJeLR lethal)
CC(=O)NC(c1ccc2ccccc2c1)c1ccc2cccnc2c1O (stereo not given)	PfHsp40 rescue 85, PrPC surface inh 38 | PrPC TRFRET cf 25 | LD9 tox 31
